Laboratory results from PubChem BioAssay (NCATS).
“And” between values parts separate entries of the source, which are not always exact repeats. Equal entries are not always repeated. Inconclusive results are not listed. The source made the active and inactive calls. The call rests on the fitted dose curve; in most records, active means well fitted inhibition curve with a large enough effect; inconclusive means small, poorly fitted or top-dose-only effect; inactive means flat fitted curve, though single readings scatter. Where a SMILES comes first, the peptide text is derived from it. [ ]: non-standard residue; d: D form.

system: HaCat; experiment: Cytotoxic Profiling of Annotated Libraries Using Quantitative High-Throughput Screening (AID 1296008); conditions: Five cell lines viability, CellTiter-Glo ATP luminescence, 48-72 h; max response: active compounds read low; further: nearly all actives have a fitted effect of over 60% in size
Summary of the method: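 Cytotoxicity was measured as CellTiter-Glo ATP luminescence, read after 10 min at room temperature. Compound treatment of the cells lasted 48 or 72 hr at 37 degrees Celsius in a qHTS format.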
On the % scale 0 is the no-effect control and ±100 the full control effect; potency means the concentration at half of the fitted maximal effect.

Row | SMILES | outcome | max response | Potency
1 | CCOC(=O)[C@H](CCc1ccccc1)CC1(C(=O)N[C@H]2CCc3ccccc3N(CC(=O)O)C2=O)CCCC1 | inactive |  | 
2 | O=C(c1ccc(NS(=O)(=O)c2cccc3cccnc23)cc1)N1CCN(CC2CC2)CC1 | inactive |  | 
3 | CC(=O)O[C@H]1[C@H](Oc2ccccc2COC(=O)C2(O)C=CCCC2=O)O[C@H](CO)[C@@H](O)[C@@H]1O (stereo partly drawn) |  | 3.69% (inactive) | 
4 | CCc1nc(C(N)=O)c(Nc2ccc(N3CCC(N4CCN(C)CC4)CC3)c(OC)c2)nc1NC1CCOCC1 |  |  | 2.55 µM (active)
5 | CCCC(N[C@@H](C)C(=O)N1[C@H](C(=O)O)C[C@@H]2CCCC[C@@H]21)C(=O)OCC (stereo partly drawn) | inactive |  | 
6 | C=CC(C)(O)CC/C=C(\C)C(=O)OC1CC2(C(=O)O)CCC3(C)C(=CCC4C5(C)CCC(OC6OC(COC7OCC(O)C(O)C7O)C(O)C(OC7OCC(O)C(O)C7O)C6OC6OC(CO)C(O)C(O)C6OC6OCC(O)C(O)C6O)C(C)(C)C5CCC43C)C2CC1(C)C (stereo not drawn) | inactive |  | 
7 | COc1cc(/C=C/C(=O)OC(C)(C)C(OC2OC(CO)C(O)C(O)C2O)C(=O)OCc2ccc(OC3OC(CO)C(O)C(O)C3O)cc2)ccc1O (stereo not drawn) |  | 3.1% (inactive) | 
8 | CN1Cc2c(N)cccc2C(c2ccccc2)C1 (stereo not drawn) |  | -17.5% (inactive) | 
9 | CC1=C2C(=O)C=C(CO)[C@@H]2[C@H]2OC(=O)[C@H](C)[C@@H]2[C@@H](O)C1 | inactive |  | 
10 | CC1(C)NC2N(C1=O)c1ccccc1C2(O)CC(C(=O)O)n1cnc2ccccc2c1=O (stereo not drawn) |  | -3.78% (inactive) | 
11 | Cn1c(=O)c2nc(/C=C/c3cccc(Cl)c3)n(C)c2n(C)c1=O |  | -5.76% (inactive) | 
12 | C=C1CCC2C(C)(C(=O)O)CC(O)CC2(C)C1CC/C(C)=C/C(=O)O (stereo not drawn) |  | 3.69% (inactive) | 
13 | Cc1coc2c1CC1OC1(C)CCC1OC1(C)C2 (stereo not drawn) |  | 3.75% (inactive) | 
14 | COc1ccc(C)c2sc(NC(=O)c3ccncc3)nc12 |  | 4.45% (inactive) | 
15 | C/C=C(\C)C(=O)O[C@@H]1CC2[C@@H](CC=C3C[C@@H](O[C@H]4C[C@H](OC)[C@H](O[C@H]5C[C@H](OC)[C@H](O[C@H]6C[C@H](OC)[C@H](O[C@H]7C[C@@H](OC)[C@H](O[C@@H]8O[C@H](CO)[C@@H](O)[C@H](O)[C@H]8O)[C@@H](C)O7)[C@@H](C)O6)[C@@H](C)O5)[C@@H](C)O4)CC[C@@]32C)[C@@]2(O)CC[C@H](C(C)=O)[C@@]12C (stereo partly drawn) | inactive |  | 
16 | OC[C@H]1O[C@@H](Oc2cc(O)cc(-c3cc4ccc(O)cc4o3)c2)[C@H](O)[C@@H](O)[C@@H]1O |  | -4.29% (inactive) | 
17 | CC1CCC2(C)C(CC(O)C(O)C23CO3)C1(C)CCC1=CC(=O)OC1O (stereo not drawn) | inactive; activator |  | 
18 | CC1(C)CCCC2(C)C(CO)C3CCC2C31 (stereo not drawn) |  | 0.929% (inactive) | 
19 | Cc1c(N2C(=O)c3ccc(C(=O)O)cc3C2=O)c(=O)n(-c2ccccc2)n1C | inactive |  | 
20 | CC1(C)CCC(C)(C)c2cc3c(cc21)Sc1ccccc1N=C3c1ccc(C(=O)O)cc1 |  | -6.28% (inactive) | 
21 | CC(=O)N[C@H](Cc1ccc(O)cc1)C(=O)N[C@H](CCCN=C(N)N)C(=O)N[C@H](Cc1ccccc1)C(N)=O (Ac-[dY]-[dR]-[dF]-NH2) |  | -6.09% (inactive) | 
22 | COc1ccc(C(O[C@@H]2O[C@H](CO)[C@@H](O)[C@H](O)[C@H]2O)C(CO)Oc2ccc(/C=C/CO)cc2OC)cc1O (stereo partly drawn) | inactive |  | 
23 | COc1ccccc1[C@@H]1C2=C(CC(C)(C)CC2=O)Nc2n[nH]c(C(F)(F)F)c21 | inactive |  | 
24 | C[C@]1(OC(=O)/C=C/c2ccccc2)C[C@H](O)[C@]2(O)C=CO[C@@H](O[C@@H]3O[C@H](CO)[C@@H](O)[C@H](O)[C@H]3O)C12 (stereo partly drawn) | inactive |  | 
25 | COC1CC(OC2CCC3(C)C(=CCC4C3CCC3(C)C(C(C)O)CCC43O)C2)OC(C)C1OC1OC(C)C(OC2OC(COC3OC(COC4OC(CO)C(O)C(O)C4O)C(O)C(O)C3O)C(O)C(O)C2O)C(OC)C1O (stereo not drawn) |  | -1.65% (inactive) | 
26 | CC(=O)N[C@H]1CCN(c2ccc(C3=NOC(CN[S+](=O)([O-])C(C)C)C3)cc2F)C1 (stereo partly drawn) | inactive |  | 
27 | CN(C)C/C=C/C(=O)Nc1ccc(C(=O)Nc2cccc(Nc3ncc(Cl)c(-c4c[nH]c5ccccc45)n3)c2)cc1 |  |  | 1.84 µM (active) and 1.05 µM (active)
28 | COc1cc(N2CCC(N(C)C)CC2)ccc1Nc1ncc(Cl)c(Nc2ccccc2P(C)(C)=O)n1 |  |  | 1.84 µM (active) and 2.34 µM (active)
